Values without a mark were called inactive. Results filed as inconclusive are left out. Where a call stands in place of a potency, no number is given. The source made the active and inactive calls. Unless noted, calls follow the shape of the dose curve; as a rule, active = well fitted curve in the direction sought with a large enough effect; inconclusive = small, poorly fitted or top-dose-only effect, or another doubt; inactive = no such curve, though single readings can be large; an effect the other way counts as inactive or inconclusive.
How the values were obtained:
[1] = biological target: Cytochrome P450 3A4 (Homo sapiens) (UniProt P08684); experiment: qHTS Assay for Inhibitors and Substrates of Cytochrome P450 3A4 (AID 884); also: nearly all actives have a fitted effect of over 50% in size; also: potency is read from the fitted curve at half-maximal effect
Cytochrome P450 3A4 (Homo sapiens), sequence (P08684 whole entry, looked up): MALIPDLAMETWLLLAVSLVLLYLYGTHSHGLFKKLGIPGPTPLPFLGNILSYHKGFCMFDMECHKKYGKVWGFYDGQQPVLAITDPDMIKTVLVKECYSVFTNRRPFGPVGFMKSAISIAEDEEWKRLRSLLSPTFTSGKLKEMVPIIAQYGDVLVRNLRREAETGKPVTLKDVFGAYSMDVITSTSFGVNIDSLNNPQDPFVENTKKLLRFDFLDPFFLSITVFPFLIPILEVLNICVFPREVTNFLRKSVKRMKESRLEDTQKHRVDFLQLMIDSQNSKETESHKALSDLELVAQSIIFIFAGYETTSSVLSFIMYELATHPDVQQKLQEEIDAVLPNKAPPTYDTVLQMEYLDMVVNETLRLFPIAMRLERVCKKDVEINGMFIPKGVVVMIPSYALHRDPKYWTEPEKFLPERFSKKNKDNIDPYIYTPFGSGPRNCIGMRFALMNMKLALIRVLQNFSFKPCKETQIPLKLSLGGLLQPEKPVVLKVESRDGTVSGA
Summary of the method: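 Luminescent readout of luciferin produced by CYP3A4 (20 nM) dealkylation of Luciferin-PPXE, 25 uM (its KM). NADPH-driven reaction ran 60 min at RT after 10 min compound preincubation; data scaled to 57 uM ketoconazole as 100% inhibition.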

[2] = biological target: Cytochrome P450 3A4 (Homo sapiens) (UniProt P08684); experiment: qHTS Assay for Activators of Cytochrome P450 3A4 (AID 885); also: nearly all actives have a fitted effect of over 65% in size; also: potency is read from the fitted curve at half-maximal effect
Summary of the method: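 Luminescent readout of luciferin formed from 25 uM Luciferin-PPXE (KM level) by 20 nM CYP3A4 in 200 mM KPO4, with 60 min NADPH-driven reaction at room temperature after 10 min compound exposure. Ketoconazole (57 uM) defined 100% inhibition.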

[3] = qHTS Assay for Identification of Small Molecule Agonists for Hypoxia Response Element Signaling Pathway (AID 914; active = well fitted activation curve with a large enough effect in the signal ratio, with a control signal flat, not every such curve was filed as active; the % refers to the signal ratio); details: ME-180 (cervical carcinoma) HRE-bla reporter, beta-lactamase ratio, CoCl2, 17 h; activation: hits give high values
Summary of the method: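 A beta-lactamase reporter under hypoxia response element control in ME-180 cells served as the system. Compound titrations plus EC50 CoCl2 ran 17 h at 37 degrees Celsius; AC50 values were fitted from %Activity.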

[4] = biological target: ATP-dependent 6-phosphofructokinase (Trypanosoma brucei brucei) (UniProt O15648); experiment: qHTS Assay to Find Inhibitors of T. brucei phosphofructokinase: hit validation (AID 492961);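 also: luminescence reports ADP formed as PFK phosphorylates fructose-6-phosphate with ATP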
ATP-dependent 6-phosphofructokinase (Trypanosoma brucei brucei), sequence (O15648 whole entry, looked up): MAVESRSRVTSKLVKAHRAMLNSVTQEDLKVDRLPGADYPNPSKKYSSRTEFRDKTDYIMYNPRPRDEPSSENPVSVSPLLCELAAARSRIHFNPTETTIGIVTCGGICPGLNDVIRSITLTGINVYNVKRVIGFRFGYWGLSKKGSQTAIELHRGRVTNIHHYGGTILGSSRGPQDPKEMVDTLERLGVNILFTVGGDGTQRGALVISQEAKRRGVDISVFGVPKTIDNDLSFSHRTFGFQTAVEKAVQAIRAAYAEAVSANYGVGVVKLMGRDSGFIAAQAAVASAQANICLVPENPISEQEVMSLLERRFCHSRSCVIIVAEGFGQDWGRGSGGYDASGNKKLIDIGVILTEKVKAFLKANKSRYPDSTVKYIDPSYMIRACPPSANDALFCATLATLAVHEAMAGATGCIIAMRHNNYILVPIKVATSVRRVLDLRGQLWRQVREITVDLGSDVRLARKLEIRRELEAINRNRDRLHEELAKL
Summary of the method: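 PFK 1.25 nM, F6P 0.5 mM, ATP 0.1 mM, MgCl2 5 mM, 0.1 M TEA pH 8.0, Tween20 0.01%, BSA 0.1%; 45 min RT. ADP-Glo two-step detection, luminescence. qHTS titration; curve fitting with curve-class categorization.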

[5] = S16 Schwann cell PMP22 intronic element firefly luciferase assay (AID 624032); also: nearly all actives have a fitted effect of over 30% in size; also: potency is read from the fitted curve at half-maximal effect
Summary of the method: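 Rat S16 Schwann cells stably carrying a PMP22 intronic element-driven Fluc reporter were seeded overnight, then exposed to compounds for 24 h at 37 °C. Luminescence was normalized to PTC124 (positive control) and DMSO (0% activity).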

7G8 = experiment: qHTS profiling for inhibitors of Plasmodium falciparum proliferation (AID 504749); also: nearly all actives have a fitted effect of over 60% in size; also: potency is read from the fitted curve at half-maximal effect; details: P. falciparum in erythrocytes, SYBR Green DNA, 72 h; series mostly up to 12.8 µM
Summary of the method: (§1)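 Fluorescence of SYBR Green-bound parasite DNA, read at 485/535 nm, served as the growth measure. Infected erythrocytes were cultured with compound 72 h; artemisinin (0.29 uM) and DMSO wells defined the normalization range.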

AA1029 = experiment: as above; details: P. falciparum in erythrocytes, SYBR Green DNA, 72 h; series mostly up to 12.8 µM
Summary of the method: as §1

CP194 = experiment: as above; details: P. falciparum in erythrocytes, SYBR Green DNA, 72 h; series mostly up to 12.8 µM
Summary of the method: as §1

CP203 = experiment: as above; details: P. falciparum in erythrocytes, SYBR Green DNA, 72 h; series mostly up to 12.8 µM
Summary of the method: as §1

CP211 = experiment: as above; details: P. falciparum in erythrocytes, SYBR Green DNA, 72 h; series mostly up to 12.8 µM
Summary of the method: as §1

CP265 = experiment: as above; details: P. falciparum in erythrocytes, SYBR Green DNA, 72 h; series mostly up to 12.8 µM
Summary of the method: as §1

CP291 = experiment: as above; details: P. falciparum in erythrocytes, SYBR Green DNA, 72 h; series mostly up to 12.8 µM
Summary of the method: as §1

CP335 = experiment: as above; details: P. falciparum in erythrocytes, SYBR Green DNA, 72 h; series mostly up to 12.8 µM
Summary of the method: as §1

DIV30 = experiment: as above; details: P. falciparum in erythrocytes, SYBR Green DNA, 72 h; series mostly up to 12.8 µM
Summary of the method: as §1

P93_24 = experiment: as above; details: P. falciparum in erythrocytes, SYBR Green DNA, 72 h; series mostly up to 12.8 µM
Summary of the method: as §1

P94_40 = experiment: as above; details: P. falciparum in erythrocytes, SYBR Green DNA, 72 h; series mostly up to 12.8 µM
Summary of the method: as §1

[6] = biological target: Cytochrome P450 2C9 (Homo sapiens) (UniProt P11712); experiment: qHTS Assay for Inhibitors and Substrates of Cytochrome P450 2C9 (AID 883); also: nearly all actives have a fitted effect of over 60% in size
Cytochrome P450 2C9 (Homo sapiens), sequence (P11712 whole entry, looked up): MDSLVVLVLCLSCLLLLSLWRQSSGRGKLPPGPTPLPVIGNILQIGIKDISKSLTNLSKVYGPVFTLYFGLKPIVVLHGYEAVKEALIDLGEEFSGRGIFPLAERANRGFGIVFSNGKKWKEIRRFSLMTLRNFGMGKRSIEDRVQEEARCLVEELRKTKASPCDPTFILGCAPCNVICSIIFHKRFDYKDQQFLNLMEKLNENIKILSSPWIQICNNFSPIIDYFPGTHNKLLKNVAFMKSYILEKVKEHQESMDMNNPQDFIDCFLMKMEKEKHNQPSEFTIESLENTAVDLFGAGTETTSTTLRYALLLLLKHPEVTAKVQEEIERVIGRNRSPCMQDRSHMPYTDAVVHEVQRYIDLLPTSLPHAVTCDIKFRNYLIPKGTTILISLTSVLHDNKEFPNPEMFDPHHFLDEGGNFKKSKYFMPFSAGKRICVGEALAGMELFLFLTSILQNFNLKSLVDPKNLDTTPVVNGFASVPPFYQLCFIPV
Summary of the method: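 Human CYP2C9 (10nM) hydroxylated Luciferin-H (100uM, at its KM) to luciferin in 25mM KPO4. Compound was preincubated 10 min at 37C, then NADPH regeneration started a 60 min reaction at 37C. Luminescence was read after detection reagent, normalized to 57uM sulphaphenazole.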

[7] = biological target: Cytochrome P450 2D6 (Homo sapiens) (UniProt P10635); experiment: qHTS Assay for Inhibitors and Substrates of Cytochrome P450 2D6 (AID 891); also: potency is read from the fitted curve at half-maximal effect; nearly all actives have a fitted effect of over 60% in size
Cytochrome P450 2D6 (Homo sapiens), sequence (P10635 whole entry, looked up): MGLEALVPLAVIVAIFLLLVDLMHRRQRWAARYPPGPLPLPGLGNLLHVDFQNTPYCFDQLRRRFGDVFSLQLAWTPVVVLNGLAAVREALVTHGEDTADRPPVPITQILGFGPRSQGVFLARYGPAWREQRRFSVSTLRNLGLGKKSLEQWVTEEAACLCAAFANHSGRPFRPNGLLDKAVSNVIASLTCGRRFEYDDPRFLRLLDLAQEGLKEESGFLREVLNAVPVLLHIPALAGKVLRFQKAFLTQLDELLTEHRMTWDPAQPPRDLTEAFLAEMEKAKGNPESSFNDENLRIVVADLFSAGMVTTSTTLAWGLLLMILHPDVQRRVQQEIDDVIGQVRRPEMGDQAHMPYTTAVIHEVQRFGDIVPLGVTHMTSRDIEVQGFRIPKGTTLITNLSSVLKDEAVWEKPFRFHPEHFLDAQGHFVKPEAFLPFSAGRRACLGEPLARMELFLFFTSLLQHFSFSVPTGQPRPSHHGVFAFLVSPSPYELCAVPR
Summary of the method: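 Luminescent read-out of luciferin formed by 5 nM human CYP2D6 demethylating 30 uM Luciferin-ME EGE (Km level) over 60 min at room temperature after NADPH regeneration addition. Data normalized to full inhibition by 1.43 uM quinidine.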

CP215 = experiment: qHTS profiling for inhibitors of Plasmodium falciparum proliferation (AID 504749); also: nearly all actives have a fitted effect of over 60% in size; also: potency is read from the fitted curve at half-maximal effect; details: P. falciparum in erythrocytes, SYBR Green DNA, 72 h; series mostly up to 12.8 µM
Summary of the method: as §1

PC26 = experiment: as above; details: P. falciparum in erythrocytes, SYBR Green DNA, 72 h; series mostly up to 12.8 µM
Summary of the method: as §1

O=C(c1cc(C(F)(F)F)cc(C(F)(F)F)c1)N1CCC[C@@]2(CCN(c3ccccn3)C2)C1
Potency [1]: 3.98 µM (active) | Potency [2]: inactive

CC[C@H]1NC(=O)c2cc(S(N)(=O)=O)c(Cl)cc2N1
activation [3]: 3.52% | outcome [4]: inactive | Potency [5]: inactive | Potency (7G8): inactive | Potency (AA1029): inactive | Potency (CP194): inactive | Potency (CP203): inactive | Potency (CP211): inactive | Potency (CP265): inactive | Potency (CP291): inactive | Potency (CP335): inactive | Potency (DIV30): inactive | Potency (P93_24): inactive | Potency (P94_40): inactive

C[C@@]1(O)CCOC(=O)C1
Potency [6]: inactive

c1ccc2c3c([nH]c2c1)[C@@H]1[C@H]2CC[C@H]([C@H]4CCCN[C@H]42)N1CC3
Potency [7]: 7.94 µM (active)

CCOC(=O)O[C@]1(C(=O)COC(=O)CC)CC[C@@H]2[C@@H]3CCC4=CC(=O)C=C[C@@]4(C)[C@H]3[C@H](O)C[C@]21C
Potency [2]: inactive | outcome [4]: inactive | Potency [5]: inactive | Potency (7G8): inactive | Potency (AA1029): inactive | Potency (CP194): inactive | Potency (CP203): inactive | Potency (CP211): inactive | Potency (CP215): inactive | Potency (CP265): inactive | Potency (CP291): inactive | Potency (CP335): inactive | Potency (DIV30): inactive | Potency (P93_24): inactive | Potency (P94_40): inactive | Potency (PC26): inactive

CC(C)(C)NC[C@@H](O)COc1ccccc1C1CCCC1
Potency [7]: 2.51 µM (active) | outcome [4]: inactive | Potency (7G8): 0.708 µM (active) | Potency (AA1029): 2.82 µM (active) | Potency (CP194): 5.73 µM (active) | Potency (CP203): 3.22 µM (active) | Potency (CP215): 4.55 µM (active) | Potency (CP291): 4.05 µM (active) | Potency (CP335): 3.61 µM (active) | Potency (DIV30): 5.73 µM (active) | Potency (P93_24): 2.24 µM (active) | Potency (P94_40): 3.98 µM (active) | Potency (PC26): 6.42 µM (active)

CS(=O)(=O)Nc1cccc(-c2nc(Nc3ccccc3)c3ccccc3n2)c1
Potency [2]: inactive | activation [3]: 6.74%

OCCN1CCN(CCC=C2c3ccccc3Sc3ccc(Cl)cc32)CC1
Potency [2]: inactive | Potency [5]: inactive | Potency (7G8): 3.16 µM (active) | Potency (CP203): inactive

C[C@@H]1[C@H]2CC[C@@H]3[C@@H]4CC=C5C[C@@H](N(C)C)CC[C@]5(C)[C@@H]4CC[C@@]32CN1C
activation [3]: 23.8%

C[C@H]1CC[C@]2(OC1)O[C@@H]1C[C@@H]3[C@@H]4CC[C@H]5C[C@@H](O)CC[C@]5(C)[C@@H]4CC(=O)[C@@]3(C)[C@H]1[C@@H]2C
outcome [4]: inactive | Potency [5]: inactive | Potency (7G8): inactive | Potency (AA1029): inactive | Potency (CP194): inactive | Potency (CP203): inactive | Potency (CP211): inactive | Potency (CP215): inactive | Potency (CP265): inactive | Potency (CP291): inactive | Potency (CP335): inactive | Potency (DIV30): inactive | Potency (P93_24): inactive | Potency (P94_40): inactive | Potency (PC26): inactive

CCCC(=O)Nc1ccc(OC[C@@H](O)CNC(C)C)c(C(C)=O)c1
outcome [4]: inactive | Potency [5]: inactive

CS(=O)(=O)Nc1cccc(-c2nc(Nc3ccc(F)cc3)c3ccccc3n2)c1
Potency [1]: 6.31 µM (active) | Potency [2]: inactive

CC(C)(C)NC[C@H](O)COc1cccc2c1C[C@@H](O)[C@@H](O)C2
outcome [4]: inactive | Potency (7G8): inactive | Potency (AA1029): inactive | Potency (CP194): inactive | Potency (CP203): inactive | Potency (CP211): inactive | Potency (CP215): inactive | Potency (CP265): inactive | Potency (CP291): inactive | Potency (CP335): inactive | Potency (DIV30): inactive | Potency (P93_24): inactive | Potency (P94_40): inactive | Potency (PC26): inactive

C#C[C@@]1(OC(C)=O)CC[C@@H]2[C@@H]3CCC4=C[C@@H](OC(C)=O)CC[C@H]4[C@H]3CC[C@]21C
Potency [1]: inactive | Potency [2]: 5.01 µM (active)

Cc1ccc2c(c1)c1c3n2CCN[C@H]3CCC1
outcome [4]: inactive | Potency [5]: inactive | Potency (7G8): 6.31 µM (active) | Potency (CP211): inactive | Potency (CP215): inactive | Potency (CP291): inactive | Potency (P93_24): inactive

O=C1O[C@@H]([C@@H](O)CO)[C@@H](O)[C@H]1O
outcome [4]: inactive | Potency [5]: inactive | Potency (7G8): inactive | Potency (AA1029): inactive | Potency (CP194): inactive | Potency (CP203): inactive | Potency (CP211): inactive | Potency (CP215): inactive | Potency (CP265): inactive | Potency (CP291): inactive | Potency (CP335): inactive | Potency (DIV30): inactive | Potency (P93_24): inactive | Potency (P94_40): inactive | Potency (PC26): inactive

CN1CCC2(CC1)CCN(C(=O)c1ccncc1)CC2
activation [3]: 7.12%

COc1ccc(CNc2ncncc2-c2ccccc2CN(C)C)c(OC)c1
Potency [1]: 0.398 µM (active) | Potency [2]: inactive | Potency [7]: 2.51 µM (active)

Cc1ncc([N+](=O)[O-])n1C[C@H](O)CCl
activation [3]: -4.65% | outcome [4]: inactive | Potency (7G8): inactive | Potency (AA1029): inactive | Potency (CP194): inactive | Potency (CP203): inactive | Potency (CP211): inactive | Potency (CP215): inactive | Potency (CP265): inactive | Potency (CP291): inactive | Potency (CP335): inactive | Potency (DIV30): inactive | Potency (P93_24): inactive | Potency (P94_40): inactive | Potency (PC26): inactive

CO[C@H]1[C@H](O[C@H]2O[C@@H](C)[C@@H](O[C@@H]3C[C@](C)(O)[C@H](O)[C@H](C)O3)[C@@H](N(C)C)[C@@H]2O)[C@@H](CC=O)C[C@@H](C)[C@@H](O[C@H]2CC[C@H](N(C)C)[C@H](C)O2)/C=C\C=C/C[C@@H](C)OC(=O)C[C@H]1O
outcome [4]: inactive | Potency (CP265): inactive | Potency (DIV30): inactive | Potency (PC26): inactive

C[C@H](N[C@@H](C)COc1ccccc1)[C@H](O)c1ccc(O)cc1
Potency [7]: 0.316 µM (active) | outcome [4]: inactive | Potency [5]: 1.55 µM (active) | Potency (7G8): inactive | Potency (AA1029): inactive | Potency (CP194): inactive | Potency (CP211): inactive | Potency (CP215): inactive | Potency (CP265): inactive | Potency (CP291): inactive | Potency (CP335): inactive | Potency (DIV30): inactive | Potency (P93_24): inactive | Potency (P94_40): inactive | Potency (PC26): inactive

— PubChem BioAssay (NCATS)
